# Results filed as inconclusive are left out. A number with no mark means an inactive call. The source made the active and inactive calls. Calls follow the shape of the dose curve; as a rule, active = well fitted activation curve with a large enough effect; inconclusive = small, poorly fitted or top-dose-only effect; inactive = no such curve, though single readings can be large or run the other way.
# Experiment: qHTS assay for re-activators of p53 using a Luc reporter: Hit Validation with no p53 Expressed; as to activity change, positive = activation: 0% is about no effect
# Conditions: p53-null cells, luciferase reporter counter-screen; series mostly up to 46.1 µM; activity change, positive = activation: at the top concentration
# Procedure, shortened: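 Counter-screen of primary hits in a cell line not transfected with p53, in Opti-MEM with 10% FBS; compounds at several concentrations (10 mM stock, 1:5; top 46.1 µM in well), 24 h at 37 deg C, 5% CO2. Luminescence read after 10 min with Amplite reagent.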
# Potency is read from the fitted curve at half-maximal effect.
Compound,"activity change, positive = activation [%]",Potency
Cc1ccc(Nc2nc(N)nc(CSc3nccn3C)n2)cc1,89,
COc1nnc(-c2ccc(C)c(S(=O)(=O)N(C)C)c2)c2ccccc12,-50.2,
CCCS(=O)(=O)N1CCC(C(=O)NCCN(CC)c2ccccc2)CC1,-29.3,
O=C(/C=C/c1ccccc1)NC1CCSC1=O (stereo unspecified),,16.4 µM (active)
Cc1ccc2nc(NC(=O)c3ccc(Cl)s3)sc2c1,12.4,
CN(C)c1ccc(N=Cc2nc(-c3ccccc3)oc2OC(=O)c2cccc(Cl)c2)cc1,44.4,
COc1ccc([N+](=O)[O-])cc1NC(=O)C1CCCCC1C(=O)O (stereo unspecified),-7.45,
Cc1csc(SCC(=O)Nc2ccc(C)c(F)c2)n1,-5.54,
Cc1ccsc1/C=C(\C#N)C(=O)Nc1c(C)n(C)n(-c2ccccc2)c1=O,-39.4,
COc1cccc(Oc2ccc(N)cn2)c1,-16.6,
COc1ccc(-c2coc3cc(O[C@@H]4O[C@H](CO)[C@@H](O)[C@H](O)[C@H]4O)ccc3c2=O)cc1,8.1,
Cc1nnc2n(c1=O)N=C(c1ccc(Cl)cc1)CS2,32.4,
CS(=O)(=O)c1ccc2nc(NC(=O)CCNC(=O)c3ccccc3Cl)sc2c1,80.4,
COc1ccc(N2C(=O)CC(Cc3ccc(Br)cc3)C2=O)cc1 (stereo unspecified),-57.2,
CC(=O)c1ccc(NC(=O)CCc2nnc3ccc(NCc4ccco4)nn23)cc1,-24.4,
COc1ccc2nc(SCc3ccccc3)nc(C)c2c1,35.8,
Cn1c(Cc2cccs2)nnc1SCc1nc2ccccc2[nH]1,-33.8,
COc1ccc(-n2cc(-c3ccccc3)[nH]c2=S)cc1,10.4,
CCc1ccc2c(CN(CC)Cc3nc4ccccc4c(=O)[nH]3)cc(=O)oc2c1,39.4,
CCOc1ccc(-n2c(SCc3nc(-c4cccs4)no3)nnc2-c2ccncc2)cc1,-28.2,
O=C(CNS(=O)(=O)c1cccc(Cl)c1)Nc1ccc(-c2nc3ccccc3s2)cc1,58.9,
